JNK3 blocker: inhibitors of human JNK3 kinase. P53779. AID 746. 60,000 compounds, 0.61% hits. inhibition, % at 8 µM. purified JNK3 kinase activity, HTS; in the data active means inhibition above about 17%;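 further: 0% = DMSO and 100% = reference inhibitor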
DAT uptake mod: changed human dopamine transporter uptake under cocaine IC80. B-score at 10 µM. 110,000 compounds, 1.3% hits. LLC-PK1 hDAT cells, [14C]-dopamine uptake with cocaine IC80; actives deviate in either direction. Q01959;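 active means Z score or B-score, a plate-position-corrected score, falls beyond the plate's 99.7% confidence bounds, in either direction; inactive means both scores lie inside the 99.7% bounds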;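 further: scored against the spread of the other compound wells on the same plate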
PKA kinase inh: PKA (human) kinase inhibition. P17612. PKA Kemptide phosphorylation, Kinase-Glo ATP luminescence. inhibition, % at 6 µM. 65,000 compounds, 0.1% hits. AID 524;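 active means inhibition above the screen-wide mean inhibition plus 3 SD, cut at about 21% in these data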
D1 allo mod: allosteric modulators of human D1 dopamine receptor | B-score at 10 µM | HEK293 D1, CRE-luciferase, dopamine EC30 potentiation; actives deviate in either direction | AID 641 | 58,000 compounds, 5.9% hits | P21728;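 active means luminescence count or its row- and column-corrected plate score outside the 99.7% band of the plate's sample wells, on either side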
ROCK2 inh: inhibitors of human Rho kinase 2; O75116; purified ROCK2, Kinase-Glo ATP depletion luminescence; AID 604; inhibition, % at 6 µM; 60,000 compounds, 0.35% hits;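 active means inhibition above the screen-wide mean inhibition plus 3 SD, cut at about 18% in these data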;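 further: plate controls were DMSO wells for no effect and Y-27632 control wells after no-enzyme background subtraction for full effect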
D1 mod confirm: D1 receptor (human) allosteric modulation, confirmed; 2,200 compounds, 88% hits; luminescence at 10 µM; HEK293 D1 CRE-luciferase, dopamine EC30 potentiation; active compounds read high; shares compounds with D1 allo mod;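 active means luminescence in either of two replicates above the same-plate mean plus 3 SD of the low-dose dopamine control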
D1 ag no DA: D1 (human) signaling in absence of dopamine; shares compounds with D1 allo mod; HEK293 D1 CRE-luciferase, luminescence, no dopamine; active compounds read high; luminescence at 10 µM; 1,900 compounds, 0.8% hits; AID 646; in the data active means luminescence above about 3900
Isoprot counter: isoproterenol response counter-screen activity for D1 modulators. shares compounds with D1 allo mod. HEK293 D1 CRE-luciferase, isoproterenol EC30 counter-screen. calls only at 10 µM. 2,200 compounds, 63% hits. AID 647;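 active means luminescence in either replicate above plate mean of wells with a partly effective reference agonist dose plus 3 SD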;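 further: isoproterenol raises cAMP through native beta-adrenoceptor Gs so signal bypasses D1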
Numbers without * were called inactive; i = inactive; . = no result given; + = active, no number. Many of the other results were omitted from the sample, so hits are more common in it than they were.

SMILES | JNK3 blocker | DAT uptake mod | PKA kinase inh | D1 allo mod | ROCK2 inh | D1 mod confirm | D1 ag no DA | Isoprot counter
Cc1cc(Nc2cccc(Cl)c2)n2ncnc2n1 | -1 | . | 10 | 1.2 | 3 | . | . | .
O=C(Nc1cn(-c2ccccc2)nc1-c1cccs1)c1ccco1 | 1 | -0.12 | 6 | 0.86 | 6 | . | . | .
Cc1ccc(OCC(=O)NCc2ccccn2)c(Br)c1 | 3 | 0.83 | 6 | -0.59 | 4 | . | . | .
O=c1n(Cc2ccccc2)c2cc(Cl)cnc2n1Cc1ccccc1 | -3 | -0.25 | -8 | 8.1* | -10 | 9248* | 1640 | i
COc1ccc(-c2nnn(CC(=O)N(C3CCCC3)C(C)C(=O)NC3CCCC3)n2)cc1OC (configuration not stated) | 6 | 1.4 | 13 | 3.6* | 5 | 6476* | . | i
c1ccc(-c2nnc3ccc(N4CCC5(CC4)OCCO5)nn23)cc1 | -3 | 0.16 | 6 | 21* | 8 | 16736* | 1528 | +
COC(=O)c1cc(C)sc1NC(=O)c1cccnc1 | 0 | -0.57 | 6 | 5.4* | 10 | 16836* | 1548 | +
Cn1c(=O)[nH]c(=O)c2c1nc(Br)n2CCCSc1nc2ccccc2o1 | -6 | -0.74 | -7 | 6.7* | -2 | 10016* | 1580 | +
CC(Oc1ccccc1Cl)C(=O)N(Cc1ccco1)C1CCS(=O)(=O)C1 (configuration not stated) | -6 | -1.3 | 6 | -0.29 | 4 | . | . | .
COc1ccc(-c2ccc(=O)[nH]n2)cc1 | . | -0.13 | 2 | 8.2* | . | 10236* | 1400 | +
CCCCc1c(O)c2ccccc2[nH]c1=O | -2 | -0.036 | 3 | -0.021 | 6 | . | . | .
COc1cc(NC2c3ncccc3C(=O)N2Cc2ccco2)cc(OC)c1 (configuration not stated) | 1 | 0.099 | 14 | 12* | 6 | 14836* | 1576 | +
COc1cccc(C2CC(c3cccc(Br)c3)n3nc(N)nc3N2)c1 (configuration not stated) | -1 | -1.3 | 5 | 9.3* | 4 | 12600* | 1776 | +
COc1ccc(CNC(=O)c2cnn3c(C(F)F)cc(C)nc23)cc1OC | 24* | 0.51 | 1 | 3.9* | 3 | 8268* | 1472 | +
CC1N=C2c3ccccc3N=C(SCc3cc(=O)n4ccccc4n3)N2C1=O (configuration not stated) | -1 | . | 5 | 1.4 | 2 | . | . | .
Nc1nonc1-c1noc(CCCCCN2C(=O)c3ccccc3C2=O)n1 | 3 | 0.84 | 12 | -1.3 | 7 | . | . | .
CCCCn1c(=O)[nH]c(=O)c2c1nc(-c1ccc(-c3ccccc3Br)o1)n2CC | . | 1.3 | . | . | . | . | . | .
Cc1noc(C)c1CSc1nnc(-c2cc(Cl)ccc2Cl)n1N | . | -0.58 | 4 | 9.5* | . | 25992* | 1756 | +
CCn1c(=O)n(CC(=O)N(C)Cc2ccccc2)c(=O)c2ccccc21 | -1 | -0.72 | 11 | -0.84 | 6 | . | . | .
CC1(c2ccc(Cl)c(Cl)c2)NC(=S)N2C1NC(=S)N2c1ccccc1 (configuration not stated) | . | 2.1 | . | . | . | . | . | .
CCC(C)(C)n1nnnc1C(c1ccc(C)cc1)N1CCN(Cc2ccc3c(c2)OCO3)CC1 (configuration not stated) | . | 1.8 | . | . | . | . | . | .
CC(C)NC(=O)[C@@H]1C[C@@]1(C)[C@@H](NC(=O)OCc1ccccc1)c1ccccc1 | . | -0.14 | . | . | . | . | . | .
CCCCCOC(=O)CSc1nc2c(c(=O)[nH]c(=O)n2C)n1CCc1ccccc1 | -5 | 0.14 | 4 | -0.091 | -4 | . | . | .
Nc1nc(-c2ccc(F)cc2)cc(C(F)(F)F)n1 | . | -0.091 | . | . | . | . | . | .
CCn1c(SCC(=O)N(Cc2ccccc2)C2CCS(=O)(=O)C2)nc2ccccc2c1=O (configuration not stated) | 8 | 0.081 | 6 | 8.9* | 2 | 13696* | . | +
SMILES | JNK3 blocker | DAT uptake mod | PKA kinase inh | D1 allo mod | ROCK2 inh | D1 mod confirm | D1 ag no DA | Isoprot counter
Cc1nc2ccc(CCO)cc2s1 | 1 | 0.27 | 5 | 6.4* | 6 | 7448* | 1588 | i
CCNc1nc(SCC(=O)OC)nc(N2CCOCC2)n1 | . | -0.83 | 10 | 6.4* | . | 18868* | 1512 | +
CCn1c2ccccc2c2nnc(SCCCn3c(=O)[nH]c4ccccc43)nc21 | 6 | 0.42 | 12 | 9.6* | 9 | 10684* | 1736 | i
Cc1csc2nc(CNC(=O)C3CCCCC3)cn12 | 4 | 0.19 | 9 | 3* | 4 | 7124 | 1524 | i
CSc1nc(-c2ccccc2)nn1C(=O)c1ccc(C)cc1 | . | -0.041 | . | . | . | . | . | .
CC(C)Oc1ccccc1C1CC(=O)Nc2cc3c(cc21)OCCO3 (configuration not stated) | 2 | -0.16 | 7 | 2.3* | 3 | 10132* | 1612 | i
NC(CS(=O)O)C(=O)O (configuration not stated) | . | -1.2 | . | . | . | . | . | .
CCCOC(=O)NC(CC)COC(=O)Nc1cccc(C)c1C (configuration not stated) | 2 | 0.89 | 8 | 8.2* | 7 | 6072 | 1720 | i
CC1(C)Cc2nc3oc4c(NCc5ccccc5)ncnc4c3cc2CO1 | 5 | . | -1 | 0.2 | 6 | . | . | .
COc1ccc(C(=O)Nn2cnnc2)c(OC)c1 | . | 0.16 | . | . | . | . | . | .
CCn1c2ccccc2c2cc(Nc3cc(C)nc4ncnn34)ccc21 | 1 | 0.52 | 5 | 7.5* | 6 | 11088* | 1852 | +
CCn1nccc1C(=O)Nc1cc(Cl)ccc1Cl | 1 | 0.22 | 4 | 2.3* | 14 | 7456* | 1536 | +
COc1ccc(OC)c(C(=O)COC(=O)C2CC3CCCC(C2)C3=O)c1 (configuration not stated) | 0 | 0.1 | 9 | 2.2* | 5 | 9744* | 1720 | i
Cc1ccc(S(=O)(=O)c2cc3c(=O)n4ccccc4nc3n(Cc3ccco3)c2=N)cc1 | . | 0.83 | 7 | 5* | . | 15320* | 2068 | +
NC(=O)C1(N2CCCCC2)CCN(c2ccc3nnc(-c4ccccc4)n3n2)CC1 | -3 | 1.8 | 7 | 11* | 3 | 18940* | . | +
O=C(C1CCC1)N1CCc2cc(S(=O)(=O)N3CCCCC3)ccc21 | 3 | -0.61 | 1 | 1.1 | 4 | . | . | .
CCCc1nc2scc(-c3ccccc3)c2c(=O)n1N | 3 | 0.19 | -4 | 6* | -2 | 8892* | 1584 | i
CCCCNC(=O)c1onc(CSc2ccc(C(C)C)cc2)c1C(=O)O | . | -0.25 | . | . | . | . | . | .
O=C(CN1CCN(CC(=O)Nc2ccccc2Cl)CC1)Nc1ccc2c(c1)OCCO2 | 4 | -0.0088 | -3 | -1.8 | 0 | . | . | .
Cc1cc(-c2cccs2)c2c(n1)sc1c(=O)[nH]c(=O)[nH]c12 | -8 | 0.52 | 3 | 9.9* | 5 | 13116* | 1580 | i
